Where “and” joins values, the source holds several entries; their conditions need not be identical. Equal entries are not always repeated. Screen size: about 63,000 compounds; about 1,100 (1.7%) were called active. No stated cut-off is given here; in the data, active means cytotoxicity above about 50%; inactive means the rest. Many of the other results were omitted from the sample, so actives are more common in it than they were. Potency and affinity values are given separately. The source holds several records for some structures; these can differ, active in one and inactive in another.
Assay: HPDE-C7 pancreatic duct cell viability loss – fluorescence, HTS (AID 430);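 further: cells exposed to compound for 48 hours before viability readout; 0% = vehicle and 100% = reference cytotoxic drug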
Details: HPDE-C7 pancreatic duct cells viability, at 10 µM, stronger effect = higher value

Compound | cytotoxicity
CC(NC(=O)c1cccs1)c1ccc2c(c1)OCO2 (stereo unspecified) | -2.3% (inactive)
N#Cc1nc(-c2ccc(OCc3ccccc3)cc2)oc1NCc1cccnc1 | 0.6% (inactive)
C=CCOC(=O)c1[nH]c2c(c1C)C(=O)CC(c1ccco1)C2 (stereo unspecified) | 74.9% (active)
COc1ccc(C(=O)NCC(C)CN(C)C)cc1 (stereo unspecified) | -2.3% (inactive)
CC[C@@H](C)[C@H](NC(=O)OC(C)(C)C)c1nnc(S(=O)(=O)Cc2cc(C)ccc2C)o1 | 58.1% (active)
COc1ccccc1OCC(O)Cn1c(Br)nc2c1c(=O)[nH]c(=O)n2C (stereo unspecified) | 2.9% (inactive)
O=C(CSc1c2c(nc3ccc(Cl)cc13)CCCC2)N1CCN(C(=O)c2ccco2)CC1 | 106% (active)
O=C(Nc1nnc(-c2cccs2)o1)c1cccc(C(F)(F)F)c1 | 78.7% (active)
COc1ccccc1CN1C(=O)CCC1(C)C(=O)NC1CCCCCC1 (stereo unspecified) | -12.9% (inactive)
CCOC(=O)c1[nH]c(C)c(C(=O)Nc2ccc(C)c(Cl)c2)c1C | -20.5% (inactive)
COc1cc(NC(=O)c2cnn3c(C)cc(C)nc23)c(OC)cc1Cl | 12.9% (inactive)
CN(C)CCN1C(=O)C(O)=C(C(=O)c2ccco2)C1c1ccccc1F (stereo unspecified) | -4.8% (inactive)
CCN1C(=O)c2ccccc2S(=O)(=O)c2ccc(C(=O)NCc3cccnc3)cc21 | -0.2% (inactive)
O=C(Nc1cccc(Cl)c1)N1CCN(Cc2ccccc2)CC1 | 17.3% (inactive)
c1nc(NCCN2CCOCC2)c2sc3nc(N4CCOCC4)c4c(c3c2n1)CCC4 | 16.6% (inactive)
COCCCN(C(=O)Nc1ccccc1)C(C)c1ccncc1 (stereo unspecified) | 4.9% (inactive)
COc1ccc2c(c1)c1ncnc(N3CCN(Cc4ccc5c(c4)OCO5)CC3)c1n2C | 54.9% (active)
O=c1nc(-c2ccccc2)cc(-c2ccccc2)[nH]1 | -1.2% (inactive)
O=C(Nc1nc(-c2ccc(Cl)s2)cs1)c1cccs1 | 12.2% (inactive)
COc1cc(-c2nnc(COc3ccc4ccccc4c3)o2)cc(OC)c1OC | 34.6% (inactive)
Cc1ccc(Nc2nc(CSc3nnnn3-c3ccccc3)cs2)cc1 | 32.1% (inactive)

Compound | cytotoxicity
COc1ccc(CN2C(=O)CCC2(C)C(=O)NC2CCCCC2)c(OC)c1 (stereo unspecified) | -3.1% (inactive)
COc1ccc(-c2cc(C(F)(F)F)nc(SCCC(=O)NCc3ccco3)n2)cc1 | -3.2% (inactive)
CCCNC(=O)c1cc(-c2ccco2)on1 | -2.4% (inactive)
CCCCN(C)CCCNC(=O)c1ccc2c(c1)NC(=O)C(N1CCOCC1)S2 (stereo unspecified) | 2.3% (inactive)
CCOC(=O)c1sc(NC(=O)c2ccco2)nc1C | -1.4% (inactive)
Cc1noc(C)c1CSc1ncnc2ccccc12 | 4.7% (inactive)
O=C(O)CSc1ncn[nH]1 | 1% (inactive)
N#CC1=C(N)NC(SCc2ccccc2)=C(C#N)C12CCCCC2 | 72.2% (active)
Cc1ccc(-c2nnc(N3CCN(S(C)(=O)=O)CC3)c3ccccc23)cc1 | -1.3% (inactive)
Cc1ccc(CN2CCN(C(=O)C3CCCO3)CC2)cc1 (stereo unspecified) | -27.2% (inactive)
CCCc1cc(N2CCCC(C(=O)Nc3cc(Cl)ccc3OC)C2)n2ncnc2n1 (stereo unspecified) | -9.9% (inactive)
CCOc1ccc(NS(=O)(=O)c2ccc3[nH]c(=O)oc3c2)cc1 | -0.3% (inactive)
O=C1C2C3C=CC(C3)C2C(=O)N1c1n[nH]c(CCc2ccccc2)n1 (stereo unspecified) | 0.1% (inactive)
CC(=O)N1CCN=C1SCc1ccccc1 | 3% (inactive)
COc1ccccc1-c1cc(C(=O)NCc2ccccc2)no1 | 17.1% (inactive)
O=C(CSc1nnc(-c2ccccc2Br)o1)N1CCN(C(=O)c2ccco2)CC1 | -13.5% (inactive)
CCc1c(C(=O)Nc2ccc(S(=O)(=O)N3CCOCC3)cc2)csc1C | 11% (inactive)
COc1cc(NS(=O)(=O)c2ccc(C)cc2C)cc(OC)c1OC | 37% (inactive)
CCOC(=O)N1CCN(CC(=O)Nc2c(C(=O)OC)[nH]c3cccc(Cl)c23)CC1 | -17.3% (inactive)
Cc1cccc(NC(=O)Cn2c(C)c(C#N)c3ccccc32)c1C | -4.9% (inactive)
O=C(NCc1ccco1)C(c1ccncc1)N(CCC1=CCCCC1)C(=O)Cn1nnc2ccccc21 (stereo unspecified) | 1.6% (inactive)

Compound | cytotoxicity
Cc1ccc(S(=O)(=O)Nc2nc3ccccc3nc2NCc2ccco2)cc1C | -2.8% (inactive)
CC(C)c1nc(SCc2c(F)cccc2Cl)c2c(=O)n(C)c(=O)n(C)c2n1 | 77.1% (active)
CC(C)CNC(=O)c1c(N)n(/N=C/c2ccccn2)c2nc3ccccc3nc12 | 14.8% (inactive)
CCN1CCN(c2nc(-c3cccnc3)nc3ccccc23)CC1 | -27.8% (inactive)
COc1ccc(OC)c(-c2cc(C(=O)Nc3c(C)nn(Cc4ccc(Cl)cc4)c3C)no2)c1 | 17.1% (inactive)
CC(C)CCOCC1CC2(CC(C)(c3csc(N)n3)OC2=O)C(=O)O1 (stereo unspecified) | -2.2% (inactive)
CCCN(C(=O)Cc1nc(N)n[nH]1)C1(C(=O)Nc2c(C)cccc2C)CCCCC1 | -7.4% (inactive)
COc1ccccc1N1CCN(C(=O)c2cc3n(n2)C(C(F)(F)F)CC(c2ccco2)N3)CC1 (stereo unspecified) | -21.5% (inactive)
COc1ccc(C2C(C#N)=C(N)Oc3cc(O)ccc32)cc1OC (stereo unspecified) | -6.7% (inactive)
O=C1C(Cl)=C(NCCCN2CCOCC2)C(=O)N1CCc1ccccc1 | 1.4% (inactive)
Nc1nc(Cl)nc2c1ncn2[C@H]1C[C@H](O)[C@@H](CO)O1 | 7.4% (inactive) and 95.9% (active)
O=C(O)C(CC(=O)N1CCOCC1)NCc1ccccc1 (stereo unspecified) | 5.6% (inactive)
CCOC(=O)c1ccc(NC(=O)N2CCc3ccccc32)cc1 | 5.4% (inactive)
Cc1nc(Nc2ccccc2)[nH]c(=O)c1CCC(C)C | -16.8% (inactive)
CCCn1c(C)cc(C(=O)COc2ncnc3sccc23)c1C | -1.4% (inactive)
CCOC(=O)N1CCN(C(=O)CSc2nnc(COc3ccc(Cl)cc3)o2)CC1 | -20.5% (inactive)
C=CCn1c(SCC(=O)NC(=O)NCc2ccco2)nc2sc(CC)cc2c1=O | 57.6% (active)
Cc1cc(C)n2nc(SCC(=O)NCc3ccco3)nc2n1 | -20.4% (inactive)
COc1ccc(NC(C)=O)cc1NC(=O)CN1CCN(CC(=O)Nc2ccc(Cl)cc2)CC1 | -12.5% (inactive)
